Screen size: about 290,000 compounds; about 3,100 (1.1%) were called active. Cut-off read from the data, not from the text of the source: active = inhibition above about 16% (passing the limit was not always enough); inactive = the rest. The list comes from a sample in which actives are over-represented; it also holds similar structures and randomly drawn compounds.
Target: Neuropeptides B/W receptor type 1 (Homo sapiens) (UniProt P48145)
Assay: blockers of human neuropeptide B/W receptor 1 – cell-based, fluorescence, single concentration, primary screen (AID 1861);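 note: cells stimulated with the agonist NPW; 0% = agonist with vehicle and 100% = vehicle without agonist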
Conditions: GPR7-expressing cells, fluorescence antagonist assay; at 4.4 µM; active compounds read high

Chain of Neuropeptides B/W receptor type 1 (Homo sapiens) (P48145 whole entry, looked up): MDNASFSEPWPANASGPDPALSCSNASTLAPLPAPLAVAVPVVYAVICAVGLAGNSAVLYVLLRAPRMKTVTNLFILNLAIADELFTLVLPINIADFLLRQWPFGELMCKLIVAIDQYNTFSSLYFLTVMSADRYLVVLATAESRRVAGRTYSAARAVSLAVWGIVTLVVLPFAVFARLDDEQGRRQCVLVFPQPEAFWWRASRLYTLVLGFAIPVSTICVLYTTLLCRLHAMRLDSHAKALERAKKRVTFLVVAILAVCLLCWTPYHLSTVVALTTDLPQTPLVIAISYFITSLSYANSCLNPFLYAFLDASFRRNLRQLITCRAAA

inhibition, inactive:
Cc1ccc2nc3n(c(=O)c2c1)CCC3 -5.32%
O=C1c2ccccc2C(=O)N1CCC(c1ccccc1)c1ccco1 (stereo unspecified) -19.2%
COc1ccccc1C1C2=C(COC2=O)Nc2cc3c(cc21)OCO3 (stereo unspecified) 3.72%
Cc1ccnc(N2C(=O)c3ccccc3C2Nc2ccc3c(c2)OCCO3)c1 (stereo unspecified) -8.69%
O=C(O)c1ccc(NC(=O)c2ccc(COc3ccc(Cl)cc3)o2)cc1 15.6%
O=C(c1cc2ccccc2o1)N1CCN(Cc2ccccc2)CC1 -6.86%
CCCCN(CCCC)CC(O)Cn1c2ccccc2c(=O)c2ccccc21 (stereo unspecified) 4.5%
COc1ccc(C2CC(=O)Nc3cc(C)c(C)cc32)c(OC)c1OC (stereo unspecified) -2.76%
CCOc1ccc(Cn2nnc(C(=O)Nc3ccc(OC)cc3OC)c2N)cc1 17.7%
COc1ccc(S(=O)(=O)NCCc2c[nH]c3ccccc23)cc1OC -6.73%
Cc1ccc(S(=O)(=O)N2CCC(C)CC2)cc1C(=O)NCc1ccccn1 -11.1%
CCOC(=O)c1sc(NC(=O)CSc2nnc(-c3ccco3)o2)c(C(=O)OCC)c1C -9.68%
Cc1ccc(-c2c[n+](CC(=O)Nc3ccccc3)c3n2CCC3)cc1 -3.52%
Cc1ccc(C)c(S(=O)(=O)n2cnc3ccccc32)c1 8%
COCCn1nnnc1C(c1cc2ccc(OC)cc2[nH]c1=O)N1CCc2ccccc2C1 (stereo unspecified) 17.6%
COCCn1cnc2c1c(=O)n(CC(=O)NN)c(=O)n2Cc1ccccc1 -7.23%
CCC(C(=O)OCC(=O)Nc1ccc(C(=O)Nc2ccc(OC)cc2)cc1)c1ccccc1 (stereo unspecified) 0.99%
Cc1ccc(S(=O)(=O)N2CCN(c3ccccc3)CC2)cc1C 0.58%
CCOCCCNC(=O)C(NC(=O)CNC(=O)c1ccccc1)c1ccc(OC)cc1 (stereo unspecified) -6.22%
COc1ccc(CCNC(=O)C(=O)NCC2OCCN2S(=O)(=O)c2cccs2)cc1OC (stereo unspecified) -18.7%
COC(=O)c1cc(N2CCNCC2)nc2ccccc12 1.6%
COc1ccc(NC(=O)C2C3CCC(O3)C2C(=O)O)cc1OC (stereo unspecified) -10.2%
CCCCNC(=O)CSc1nc2ccc(NC(=O)CSc3nnc(N)s3)cc2s1 -5.46%
COC(=O)c1ccc(C(=O)NC2CC(C)(C)Cc3c2cnn3-c2ccc(F)cc2)nc1 (stereo unspecified) 18.2%
CCCC(=O)N1CCc2[nH]c3ccccc3c2C1 1.42%
Cc1ccc(C(=O)NC(=S)Nc2ccccc2C)cc1 -4.66%
COC(=O)c1ccc(CN2CCCC(C(=O)Nc3cccc(-n4cnnn4)c3)C2)cc1 (stereo unspecified) -3.8%
COc1cccc(CNS(=O)(=O)c2csc(C(N)=O)c2)c1 -3.2%
Clc1ccc(C[n+]2cc(-c3ccccc3)n3c2CCC3)cc1 -5.39%
COc1ccc(S(=O)(=O)n2cnc3ccccc32)c(C)c1 -5.76%
COc1cccc(/C=N/Nc2ccc(Cl)nn2)c1 -14.8%
CC(=O)Nc1ccc(NC(=O)CS(=O)(=O)c2cn(CC(=O)N3CCCCC3)c3ccccc23)cc1 -0.17%
COC(=O)c1cc(S(=O)(=O)Nc2ccc(C)c(F)c2)c[nH]1 4.7%
O=C(NCc1nnc(SCC(=O)N2CCCCCC2)o1)c1ccc(F)cc1 -18.2%
O=c1c([N+](=O)[O-])cc(C(F)(F)F)cn1Cc1cccc(Cl)c1 1%
CCOc1ccc(S(=O)(=O)Nc2ccc(OC)nc2)cc1 6.88%
Cn1cc([N+](=O)[O-])c(C(=O)Nc2cnn(Cc3ccc(F)cc3)c2)n1 -7.64%
O.O.O.O=S(=O)([O-])OC[C@H]1O[C@@H](O[C@]2(COS(=O)(=O)[O-])O[C@H](OS(=O)(=O)[O-])[C@@H](OS(=O)(=O)[O-])[C@@H]2OS(=O)(=O)[O-])[C@H](OS(=O)(=O)[O-])[C@@H](OS(=O)(=O)[O-])[C@@H]1OS(=O)(=O)[O-].[Al] -11%
CN(C)CCNC(CC(=O)Nc1ccc(Cl)c(Cl)c1)C(=O)O (stereo unspecified) -6.94%
CC(C)c1nnc(NC(=O)COC(=O)/C=C/c2ccc([N+](=O)[O-])cc2)s1 -6.73%
CCOc1ccc(S(=O)(=O)NCCCn2ccnc2)cc1NC(C)=O -14.2%
O=C(CSc1ccc(-c2ccc(Br)cc2)nn1)NCC1CCCO1 (stereo unspecified) -0.63%
Cc1ccc(NC(=O)NC(=O)c2ccccc2)cc1F -0.7%
O/N=C(\C[n+]1ccccc1)c1ccc(Br)cc1 5.69%
O=C(CSc1nnnn1C1CCCC1)N1CCCCC1 0.56%
Cc1cc(C)c(C(=O)CSc2nc(C)cc(=O)[nH]2)c(C)c1 5.17%
O=C(NCCc1c[nH]c2ccccc12)C1CCN(Cc2ccc(Br)cc2)CC1 6.85%
CCC1=Nc2cc(C(=O)NCCN3CCCC3)ccc2Sc2ccc(C)cc21 -5.13%
Cc1cccc(NC(=S)NCCc2ccc(Cl)cc2)c1C -3.82%
O=C(NCCS(=O)(=O)c1ccc(Br)cc1)c1ccccc1Cl 1.64%
CCOC(=O)c1cnc2ccc(F)cc2c1Nc1ccc2c(c1)OCCO2 -2.1%
CN(Cc1ccccc1)c1nc2c(c(=O)[nH]c(=O)n2C)n1CCSc1nc2ccccc2[nH]1 -4.5%
O=C(c1ccco1)N1CCN(Cc2cccc(C(F)(F)F)c2)CC1 -13.2%
CCn1c(SCC(=O)Nc2ccc3c(c2)OCCO3)nnc1-c1ccncc1 -4.19%
COc1ccc(C(=O)N2CCc3cc(OC)c(OC)cc3C2c2cccc([N+](=O)[O-])c2)cc1 (stereo unspecified) -1.43%
CN(Cc1ccccc1)C(=O)c1ccc(NC2=NC3CS(=O)(=O)CC3S2)cc1 (stereo unspecified) -12.5%
CN(C)CCNc1ccc(-c2n[nH]c(=O)c3ccccc23)cc1[N+](=O)[O-] -19.5%
O=C(O)c1ccc(OCC2CCCO2)cc1 (stereo unspecified) -9.77%
COCCNC(=O)C(c1ccc(C)o1)N(Cc1ccccc1)C(=O)Cn1nnc2ccccc21 (stereo unspecified) -3%
Cc1cc(Cl)ccc1OCCCC(=O)NCc1ccccn1 5.1%
O=C1CCN(Cc2ccc([N+](=O)[O-])cc2)CCN1[C@H](CO)Cc1ccccc1 0.55%
N#CC1=C(SCc2ccccc2)NC(=O)C(C#N)C12CCCC2 (stereo unspecified) -8.17%
Cc1ccccc1NC(=O)CCNS(=O)(=O)c1ccc2[nH]c(=O)oc2c1 -12.7%
Cc1ccc(S(=O)(=O)NCC2CCC(C(=O)N3CCOCC3)CC2)cc1 (stereo unspecified) -4.78%
CCCC(=O)Nc1ccc(Cl)c(NC(=O)c2ccc(Br)o2)c1 -14%
CCCCSCCCNC(=O)C1CCC(CNS(=O)(=O)c2ccc(NC(C)=O)cc2)CC1 (stereo unspecified) 3.79%
CCn1cc(C(=O)NCCC(=O)NCCO)c(=O)c2cc3c(cc21)OCO3 -13.5%
CC1(c2ccc(Cl)cc2)NC(=O)N(CC(=O)c2ccc3c(c2)OCO3)C1=O (stereo unspecified) -6.7%
Cc1cccc(NC(=O)c2nc(S(=O)(=O)Cc3ccccc3)ncc2Cl)c1 9.7%
CN(C)S(=O)(=O)c1ccc(C(=O)NCCN=C2NS(=O)(=O)c3ccccc32)cc1 -2.36%
O=C(CN(Cc1ccc(Br)cc1)S(=O)(=O)c1ccccc1)NCc1ccncc1 5.84%
CN1CCN(c2ccccc2NC(=O)COc2ccc(C3CCCCC3)cc2)CC1 -0.24%
Cc1cccc2c1N(CC(=O)OC(C)C)C(=O)C2=O -5.53%
O=C(COC(=O)C1CCCCC1)Nc1ccc([N+](=O)[O-])cc1 23.9%
Brc1ccccc1CN1CCC(Cc2ccccc2)CC1 -13.6%
COc1ccccc1/C=N\Nc1cc(C)nc(-n2nc(C)cc2C)n1 -14.4%

inhibition, active:
COc1cc(NC(=O)c2ccccc2NS(=O)(=O)c2ccc(Cl)s2)cc(OC)c1 26.7%
Cc1cccc(NC(=O)c2cccc(C(=O)Nc3cccc(C)c3C)n2)c1C 36.1%
Oc1cccc(/C=N/Nc2ccc(Cl)nn2)c1O 43.7%
Cc1ccc2nc(C)c3c(c2c1)N(c1ccccc1)CC3 36.7%
O=C(CCCN1CCc2[nH]c3ccc(F)cc3c2C1)c1ccc(F)cc1 33.9%
Cc1cc2c(cc1C)N(Cc1ccccc1)C1=NCCCN12 23.7%
O=C(Nc1nc(-c2ccc3c(c2)OCO3)cs1)c1ccncc1 31.8%
O=C1c2ccccc2C(Nc2ccc3c(c2)OCCO3)N1Cc1ccco1 (stereo unspecified) 17.6%
COc1ccc(C(CCNCc2ccccc2F)c2ccc(F)cc2)cc1 (stereo unspecified) 27.6%
O=C(NCCCN1CCN(c2ccc(F)cc2)CC1)Nc1ccc([N+](=O)[O-])cc1 25.5%
COc1ccccc1N1CCN(c2ncnc3sc(C)c(-c4ccccc4)c23)CC1 27%
Clc1ccc(-c2cc(C3CCNCC3)[nH]n2)c(Cl)c1 28.3%
Cc1ccc(O)c(NC(=S)NC(=O)COc2ccc(Br)cc2)c1 89.1%
COc1ccc(CS(=O)/C(Cl)=C(/Cl)C(=O)Nc2ccc(OC)nc2)cc1 (stereo unspecified) 24.2%
COc1ccc(-n2c(C)cc(C(=O)COC(=O)c3cc(OC)c(OC)cc3NC(=O)c3cccs3)c2C)cc1 27.1%
Clc1ccc(C2CC(c3cccs3)n3ncnc3N2)cc1Cl (stereo unspecified) 24.9%
CCc1ccc2nc(N(CCCN(C)C)C(=O)c3ccc4c(c3)OCCO4)sc2c1 22.4%
Cc1cccc(-n2c(SCC(=O)Nc3cccc(S(=O)(=O)NC4=NCCCCC4)c3)nc3ccccc3c2=O)c1C 27.4%
CCN(CC)CCOCCOc1ccc(Cl)c2ccccc12 27.1%
COc1cccc(C2CC(c3ccccc3)=NN2S(=O)(=O)c2ccccc2)c1OC (stereo unspecified) 19.8%
